# Source: PubChem BioAssay (NCATS)
# Inconclusive results are not listed. A number with no mark means an inactive call. The source made the active and inactive calls. Calls come from the whole dose curve; as a rule, active = well fitted curve in the direction sought with a large enough effect; inconclusive = small, poorly fitted or top-dose-only effect, or another doubt; inactive = no such curve, though single readings can be large; an effect the other way counts as inactive or inconclusive.
# Key:
# HaCat = assay: Cytotoxic Profiling of Annotated Libraries Using Quantitative High-Throughput Screening (AID 1296008); details: Five cell lines viability, CellTiter-Glo ATP luminescence, 48-72 h; max response: stronger effect = lower value; note: nearly all actives have a fitted effect of over 60% in size
# Summary of the method: (§1)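 Cytotoxicity was measured as CellTiter-Glo ATP luminescence, read after 10 min at room temperature. Compound treatment of the cells lasted 48 or 72 hr at 37 degrees Celsius in a qHTS format.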
# KB-3-1 = assay: as above; details: Five cell lines viability, CellTiter-Glo ATP luminescence, 48-72 h; max response: stronger effect = lower value
# Summary of the method: as §1
# NIH3T3 = assay: as above; details: Five cell lines viability, CellTiter-Glo ATP luminescence, 48-72 h; max response: stronger effect = lower value
# Summary of the method: as §1
# CAOV3 = assay: Primary qHTS to identify gynecologic anti-cancer compounds using libraries of approved drugs and bioactive compounds (AID 1345084); details: Gynecologic cancer cell panel viability, ATPlite luminescence, 48 h; series mostly up to 57.5 µM; note: nearly all actives have a fitted effect of over 55% in size
# Summary of the method: (§2)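 In this quantitative HTS, cell killing is estimated from loss of ATP-dependent luciferase light. Cells see five compound concentrations over a 48 h exposure.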
# CASKI = assay: as above; details: Gynecologic cancer cell panel viability, ATPlite luminescence, 48 h; series mostly up to 57.5 µM
# Summary of the method: as §2
# HeLa = assay: as above; details: Gynecologic cancer cell panel viability, ATPlite luminescence, 48 h; series mostly up to 57.5 µM
# Summary of the method: as §2
# Hek293T = assay: as above; details: Gynecologic cancer cell panel viability, ATPlite luminescence, 48 h, control line for the selectivity index; series mostly up to 57.5 µM
# Summary of the method: as §2
# JEG-3 = assay: as above; details: Gynecologic cancer cell panel viability, ATPlite luminescence, 48 h; series mostly up to 57.5 µM
# Summary of the method: as §2
# OV90 = assay: as above; details: Gynecologic cancer cell panel viability, ATPlite luminescence, 48 h; series mostly up to 57.5 µM
# Summary of the method: as §2
# Es-2 = assay: as above; details: Gynecologic cancer cell panel viability, ATPlite luminescence, 48 h; series mostly up to 57.5 µM
# Summary of the method: as §2
# C33A = assay: as above; details: Gynecologic cancer cell panel viability, ATPlite luminescence, 48 h; series mostly up to 57.5 µM
# Summary of the method: as §2
# % is set by controls: 0 for no effect and ±100 for the full control effect; potency is the fitted concentration of half-maximal effect.
SMILES,Potency (HaCat),Potency (KB-3-1),Potency (NIH3T3),Potency (CAOV3),Potency (CASKI),Potency (HeLa),Potency (Hek293T),Potency (JEG-3),Potency (OV90),max response (HaCat),max response (KB-3-1),max response (NIH3T3),Potency (Es-2),Potency (C33A)
CN1CCN(C2CCC(n3cc(-c4ccc(Oc5ccccc5)cc4)c4c(N)ncnc43)CC2)CC1 (stereo not given),1.03 µM (active),20.6 µM (active),0.326 µM (active),28.2 µM (active),15.8 µM (active),22.4 µM (active),inactive,inactive,17.8 µM (active),,,,,
CCC1C(=O)OC23C=C[C@@H]4C(C(=O)O)=CO[C@H](O[C@@H]12)[C@@H]43 (stereo not given in full),,,,inactive,inactive,inactive,inactive,inactive,inactive,2.84%,-1.99%,0.895%,inactive,
CN[C@H](C(=O)N[C@H](C(=O)N(C)[C@H](/C=C(\C)C(=O)O)C(C)C)C(C)(C)C)C(C)(C)c1ccccc1,,0.0046 µM (active),,inactive,,,,,,-1.54%,,-50.4%,,
CC1(CCOC2OC(CO)C(O)C(O)C2O)CCC23OC2(C1)C(O)CC1C(C)(C(=O)O)CCCC13C (stereo not given),,,,inactive,inactive,inactive,inactive,inactive,inactive,3.2%,8.97%,0.419%,inactive,
CC(C)c1nc(-c2ccc(NC(=O)Nc3cccc(C(F)(F)F)c3)c3ccccc23)c2c(N)nccn12,7.31 µM (active),5.8 µM (active),8.2 µM (active),22.4 µM (active),,31.6 µM (active),15.8 µM (active),inactive,1.58 µM (active),,,,12.6 µM (active),
Cc1cnc(NC(=O)Nc2cc(Br)c(C)cc2OCC2CNCCO2)cn1 (stereo not given),,14.6 µM (active),2.31 µM (active),,inactive,,8.91 µM (active),inactive,,-19%,,,,inactive
COc1ccc(/C=C/C(=O)O[C@@H]2[C@@H](O)[C@H](C)O[C@@H](O[C@H]3[C@@H]4C=CO[C@@H](O[C@H]5O[C@@H](CO)[C@H](O)[C@@H](O)[C@@H]5O)[C@@H]4[C@@]4(CO)O[C@@H]34)[C@@H]2OC(C)=O)cc1,,,,,,inactive,inactive,inactive,inactive,3.75%,9.04%,1.61%,inactive,inactive
CCC(C)C(=O)OC1CC(O)C23C4OCC5(C(O)CC2C1(C)C(O)O4)C3C(=O)C(O)C1(C)C(O)(c2ccoc2)CC2OC251 (stereo not given),4.85 µM (active),0.968 µM (active),3.06 µM (active),3.98 µM (active),inactive,,,inactive,1.26 µM (active),,,,8.91 µM (active),
CCN1CCN(Cc2ccc(NC(=O)c3ccc(C)c(NC(=O)c4cncc(-c5cccs5)c4)c3)cc2C(F)(F)F)CC1,0.92 µM (active),14.6 µM (active),1.16 µM (active),10 µM (active),10 µM (active),,,25.1 µM (active),12.6 µM (active),,,,2.82 µM (active),
C[C@@H]1CCC2C(C)(C)[C@H](O)CC[C@]2(C)[C@@]12Cc1c(O)cc3c(c1O2)CNC3=O (stereo not given in full),,,,inactive,,,,,,-68.6%,9.73%,-63%,,
O=C(c1cn(Cc2cncn2Cc2ccc(Br)cc2)cc1-c1cccc2ccccc12)N1CCOCC1,5.8 µM (active),11.6 µM (active),7.31 µM (active),,,,,,,,,,inactive,inactive
Cc1onc(C(=O)N2CCN(C(c3ccc(Cl)cc3)c3ccc(Cl)cc3)CC2)c1[N+](=O)[O-],,,0.731 µM (active),2.24 µM (active),inactive,inactive,inactive,,inactive,0.662%,-21.9%,,1 µM (active),
O=[N+]([O-])c1cccc2[nH]c(CNc3nc(N4CCOCC4)nc4c3ncn4-c3ccsc3)nc12,0.461 µM (active),0.164 µM (active),0.259 µM (active),,0.891 µM (active),0.891 µM (active),0.316 µM (active),,,,,,,0.178 µM (active)
C=CC(=O)Nc1cc(Nc2ncc(Cl)c(-c3c[nH]c4ccccc34)n2)c(OC)cc1N(C)CCN(C)C,0.58 µM (active),4.11 µM (active),5.8 µM (active),17.8 µM (active),2.24 µM (active),12.6 µM (active),11.2 µM (active),12.6 µM (active),3.98 µM (active),,,,,
CC1CCC2C(C(=O)O)=COC(O[C@@H]3O[C@H](CO)[C@@H](O)[C@H](O)[C@H]3O)C12 (stereo not given in full),,,,,inactive,,inactive,,inactive,-2.91%,-9.1%,-1.59%,inactive,inactive
O=C(NCc1ccc(S(=O)(=O)c2cc(F)cc(F)c2)cc1)c1ccc2nccn2c1,0.0326 µM (active),0.0046 µM (active),0.0461 µM (active),0.316 µM (active),,,,,,,,,,
